Results taken from PubChem BioAssay.
Activity calls are given as the source filed them.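 How the source made its calls: active means GFP response above 150% of the DMSO level; inconclusive means fewer than 70 events counted for a yeast strain; inactive means the rest.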

Test: AGP1-GFP expression modulators, hit retest, confirmation, cell-based, flow cytometry, S. cerevisiae, cherry picks (AID 2273);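 further: median GFP channel fluorescence over the whole cell population gate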
Conditions: S. cerevisiae AGP1-GFP strain, 3 h, at 10 µM

GFP response, % of DMSO, inactive:
COC(=O)c1ccccc1Sc1ncnc2onc(C)c12 93.2%, CC(C)(C)C(=O)C(Cl)C(=O)Nc1ccccc1 (stereo not given) 135%, O=[N+]([O-])c1ccc(S(=O)(=O)c2cccc(C(F)(F)F)c2)nc1 122%, Cc1cccn2c(=O)c(/C=C(\C#N)C(=O)NC3CCS(=O)(=O)C3)c(N3CC(C)OC(C)C3)nc12 (stereo not given) 104%, CCc1nnc(NC(=O)c2ccc(S(=O)(=O)N(CCOC)CCOC)cc2)o1 97.8%, Cc1ccc(N(C(=O)CCCC(=O)Nc2ccccn2)C(C(=O)NC2CCCC2)c2ccc(O)cc2)cc1C (stereo not given) 111%, COc1ccc(OC)c(C2C(C(=O)Nc3nc4ccccc4s3)=C(C)NC3=C2C(=O)CCC3)c1 (stereo not given) 103%, O=[N+]([O-])c1ccc(-c2cn3nc(-c4ccccc4)c(-c4ccccc4)nc3n2)cc1 106%, COc1ccccc1OC(C)C(=O)Nc1ccccc1C(=O)NCC1CCCO1 (stereo not given) 103%, COc1ccc(NS(=O)(=O)c2cccc3ccccc23)cc1 101%, O=C(c1ccc2ccccc2c1)N1CCN(c2ccc(O)cc2)CC1 99.3%, O=C1c2ccsc2SCCN1Cc1cccc(Cl)c1 98.7%, CCCOc1ccc(C(=O)NNC(=S)NC(=O)CC)cc1 130%, Cc1cccc(N2C(=O)c3cccc4c(N(C)CCO)ccc(c34)C2=O)c1 101%, Cc1ccc(-n2ncc(C#N)c2/N=C/N(C)C)cc1 94.2%, C=CCOc1ccccc1C(=O)/C=C1/C(=O)Nc2ccccc21 100%, O=c1cnnc(SCc2ccc([N+](=O)[O-])cc2)[nH]1 96%, Cc1ccc(S(=O)(=O)N2CCCC2C(=O)Oc2ccccc2)cc1 (stereo not given) 95.6%, COCCNc1c(-c2ccc(O)cc2)nc2ccc(Cl)cn12 93.1%, O=C(Nc1nc(-c2ccc(F)cc2)cs1)c1cnccn1 96.2%, CS(=O)(=O)N1N=C(c2ccc3nccnc3c2)CC1c1ccccc1 (stereo not given) 98.4%, O=C(NCCCSc1ccccc1)c1cc(Cl)ccc1O 90.5%, COc1ccc(N2C(=O)CC(Sc3ncn[nH]3)C2=O)c(OC)c1 (stereo not given) 102%, CN1CCSc2ccc(C(=O)Nc3cccc(F)c3)cc21 97.8%, CCN(CC)CCCN(C(=O)c1ccc(Br)cc1)c1nc(-c2ccc(OC)cc2)cs1 97.9%, O=C(Nc1nccs1)C1CCCN1S(=O)(=O)c1ccc(F)cc1 (stereo not given) 100%, O=C(c1ccccc1)c1ccccc1N1C(=O)C=CC1=O 129%, COc1ccc(N2CCN(C(=O)C3CCCN(S(=O)(=O)c4ccc(C)cc4)C3)CC2)cc1 (stereo not given) 97.3%, Cc1cc(NCCCN2CCOCC2)n2nc(C)c(-c3ccc(F)cc3)c2n1 101%, CCC(C)(C)n1nnnc1C(c1ccc(O)c(OC)c1)N1CCc2ccccc2C1 (stereo not given) 117%, COc1ccc(-c2csc(Nc3ncccc3C)n2)cc1 88.6%, O=S(=O)(Nc1ccc(Br)cc1)c1cccc2nonc12 93.8%, O=C(CSc1nnc(C2COc3ccccc3O2)o1)N1CCCC1 (stereo not given) 103%, CCc1noc(C)c1C(=O)Nc1nc2ccc(OC)cc2s1 95.5%, CCc1ccc(C(=O)/C=C/c2ccc([N+](=O)[O-])o2)cc1 99.1%, CSc1ccc(-c2cc(=O)c3ccccc3o2)cc1 90.5%, COc1ccccc1C(=O)N1CCN(c2cccc(C(F)(F)F)c2)CC1 98.9%, COc1cc(/C=C2\N=C(c3ccccc3)OC2=O)ccc1OCc1c(C)no[n+]1[O-] 97.5%, CC(C)C(=O)Nc1ccc(NC(=O)c2cc3ccccc3o2)cc1 99.1%, CCOC(=O)Cc1csc(NC(=O)CSc2nnc(-c3ccc(C)cc3)o2)n1 104%
